Bioassay records deposited in PubChem BioAssay by National Center for Advancing Translational Sciences (NCATS).
Nrf2 block: Nrf2 pathway inhibition; A549 ARE-Fluc reporter, luciferase luminescence, 18-24 h; Potency, µM (highest dose often 46 µM), without a hit: at the top dose activity change, negative = inhibition, most hits filed as inhibitors; 360,000 tested, 2.1% active; AID 504444; note: % is set by controls: 0 for no effect and ±100 for the full control effect; nearly all actives have a fitted effect of over 60% in size
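A549 ARE_Fluc cells, 5000/well, 5% FBS OPTI-MEM; compounds in dose-response, 18-24 h at 37 °C/5% CO2; CellTiter-Fluor viability read (Ex 405/Em 525), then BugLite luciferase luminescence = Nrf2 activity.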
S2 tox: cell viability loss in ATXN counter-screen; S2 cells (HEK-293 line with an ATXN2-luciferase reporter) viability, CellTiter-Fluor protease fluorescence, 24 h; Potency, µM (highest dose often 56.7 µM), most hits filed as cytotoxic; 400,000 tested, 0.49% active; note: nearly all actives have a fitted effect of over 40% in size
ATXN2 expr inh: reduces ATXN2 reporter expression in HEK-293 cells | HEK-293 ATXN2-luciferase reporter, luminescence, 24 h | Potency, µM (series often up to 57 µM), for the others: top-dose activity change, negative = inhibition, hits mostly inhibitors | 360,000 tested, 0.72% active; note: % is set by controls: 0 for no effect and ±100 for the full control effect; nearly all actives have a fitted effect of over 55% in size
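ATXN2-luciferase reporter cells (luciferase flanked by upstream and downstream ATXN2 gene portions) were treated 24 h at 37 °C with compounds at up to 57 uM. SteadyGlo luminescence gave expression; GF-AFC fluorescence gave viability.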
TGFb SMAD3 inh: inhibitors of TGF-b signaling; HepG2 CAGA-GFP TGF-b/SMAD3 reporter, GFP fluorescence, 18 h; TGF-beta stimulated, 500 pg/mL final; AID 588855; Potency, µM (top dose mostly 46.1 µM), for inactives: top-dose activity, negative = inhibition, most hits filed as inhibitors; 410,000 tested, 1.2% active; note: % is set by controls: 0 for no effect and ±100 for the full control effect; nearly all actives have a fitted effect of over 65% in size
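HEPG2 CAGA-GFP, 1000 cells/well; 2 h settle, 37 C; cpd via pin tool; TGF-b 500 pg/mL final; 18 h, 37 C; GFP imaging ex488/em500-530; %Activity normalised to -TGF-b and +DMSO controls; CRC fit, curve class.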
HepG2 tox: kills HepG2 cells in TGF-b inhibitor counter-screen | 410,000 tested, 0.76% active | Potency, µM (top dose mostly 46.1 µM), for inactives: at the top dose activity change, negative = cytotoxicity, hits mostly cytotoxic | AID 588856 | HepG2 CAGA-GFP viability, ATP luminescence, 18 h
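CellTiter-Glo luminescence gave cytotoxicity after 18 hours at 37 degrees C. The cells were HepG2 CAGA-GFP in 1% FBS DMEM, stimulated with 500 pg/mL TGF-beta after compound addition. %Activity was normalised to no-cell wells (complete cell-killing) and DMSO (no toxicity), and curves were fitted and classified.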
A549 tox: kills or reduces viability of A549 cells in Nrf2 counter-screen. A549 ARE-Fluc cells, CellTiter-Fluor viability, 18-24 h. Potency, µM (highest dose often 46 µM), for inactives: at the top dose activity change, negative = cytotoxicity, actives largely listed as inhibitors. 390,000 tested, 0.16% active; note: % is set by controls: 0 for no effect and ±100 for the full control effect
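A549 ARE_Fluc cells in 5% FBS OPTI-MEM were exposed to compounds in concentration-response for 18-24 h at 37 deg C. Viability was read by CellTiter-Fluor fluorescence (Ex 405/Em 525) after 30 min, before the luciferase read.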
* marks the source's active call; other numbers are inactive results; i = inactive; ? = inconclusive; . = no result given. Shown are actives, neighbours in structure and some others; about 3.8% of the full set was active somewhere. Calls come from the whole dose curve; as a rule, active = well fitted curve in the direction sought with a large enough effect; inconclusive = small, poorly fitted or top-dose-only effect, or another doubt; inactive = no such curve, though single readings can be large; an effect the other way counts as inactive or inconclusive. Potency is the fitted concentration of half-maximal effect.

SMILES | Nrf2 block | S2 tox | ATXN2 expr inh | TGFb SMAD3 inh | HepG2 tox | A549 tox
Cc1ccc(NC(=O)/C=C/c2ccc([N+](=O)[O-])s2)cc1 | ? | i | -17.8% | -30.4% | -12.6% | -9.6%
CCc1ccc(OCc2ccccc2C(=O)Nc2ccc3nc(C)cc(N)c3c2)cc1 | . | . | 17.2µM* | 3.98µM* | 3.98µM* | .
CSc1ccc(/C=N/Nc2cccc(C(=O)O)c2)cc1 | ? | i | -88.7% | -0.8% | -10.8% | 8.8%
COc1ccc(-c2cc3nc(-c4ccccc4)cc(N4CCC(O)CC4)n3n2)cc1 | ? | i | . | ? | -1.2% | -20.8%
S=C(Nc1ccccc1)Nc1ccc(OCc2ccc(Cl)cc2Cl)cc1 | 18.4µM* | i | 1µM* | -23.9% | -5.5% | 3.3%
C/C(=N\NC(=O)c1ccc(N/N=C(\C)c2ccc(O)cc2)cc1)c1ccc(O)cc1 | 9.1% | ? | . | 12.6µM* | 11.2µM* | -12.3%
COc1ccc2cc(C(C)C(=O)N3CCC(C(N)=O)CC3)ccc2c1 (stereo unspecified) | ? | i | -5.5% | 13.9% | 1.0% | 2.1%
Cc1ccn2c(NC(C)(C)C)c(-c3cccs3)nc2c1 | -8.1% | i | -27.1% | -19.5% | -11.8% | -4.8%
COC(=O)C(Cc1ccccc1)NC(=O)CCNC(=O)c1ccco1 (stereo unspecified) | 0.4% | i | 1.1% | -5.6% | 0.2% | 0.0%
CCc1nc2ccc(C(=O)N3CCN(c4ccccc4)CC3)cn2c1N(C)CCCc1ccccc1 | . | ? | -12.8% | ? | 15.8µM* | .
NS(=O)(=O)c1ccc(N/N=C/c2cn(-c3ccccc3)nc2-c2cccs2)c([N+](=O)[O-])c1 | 10.3µM* | ? | ? | ? | -61.3% | 13µM*
Cc1ccccc1NC(C)C(=O)N/N=C/c1ccccc1OCc1cccc(Br)c1 (stereo unspecified) | 14.6µM* | i | -9.8% | 0.2% | 3.9% | -24.5%
Cc1ccc(C(=O)Sc2cccccc2=O)cc1 | -5.4% | . | ? | 0.891µM* | 1.41µM* | -8.8%
N/C(=C\C(=O)c1cc(Cl)ccc1O)C(Cl)(Cl)Cl | 18.1% | ? | 20µM* | 10µM* | -89.0% | -20.7%
CCCN1CCN(C(=O)Cn2ncc3c4ccccc4n(Cc4cccc(Cl)c4)c3c2=O)CC1 | 0.3% | ? | -10.3% | -15.5% | -23.3% | -18.6%
COc1ccc(CNC(=O)c2cc(COc3c(F)cccc3F)on2)cc1OC | 25.9µM* | i | . | -36.8% | -6.4% | -15.3%
Cc1ccc2nc(-c3ccc(NS(=O)(=O)c4c(C)n(C)c(=O)n(C)c4=O)cc3)sc2c1 | ? | . | . | ? | -30.5% | ?
CCc1ccc(-c2csc(NC(=O)C3=NN(c4ccccc4)C(=O)CC3)n2)cc1 | 18.4µM* | i | . | -28.8% | -14.3% | -2.6%
O=S(=O)(Nc1nc2ccccc2nc1Cl)c1ccc(Cl)cc1 | ? | . | -16.4% | 12.6µM* | -42.9% | 1.3%
Oc1ccccc1-c1nc(/C=C/c2ccc(F)cc2)nn1-c1ccccc1 | -5.9% | . | . | -9.2% | -23.8% | 2.6%
Cc1ccc(S(=O)(=O)NCCS(=O)(=O)N2CCN(c3ccccc3)CC2)cc1 | 1.4% | i | -16.9% | -26.7% | -1.8% | -4.5%
COc1ccc(N2CCN(C(=O)c3cccc(-n4c(C)nc5cccnc54)c3)CC2)cc1 | 16.1% | . | . | -15.4% | 2.9% | -0.6%
CCC1=Nc2cc(C(=O)NCC3CCCO3)ccc2Sc2ccc(Cl)cc21 (stereo unspecified) | ? | ? | -29.8% | ? | -19.0% | -16.1%
COc1ccc(N(CC(=O)N/N=C(\C)c2ccc(OC)c(OC)c2)S(=O)(=O)c2ccccc2)cc1 | -16.4% | ? | -25.2% | 0.0% | -7.3% | -3.4%
CN(C)CCNC(=O)c1cccc(-c2cnc3c(NC=O)cc(-c4ccc(F)cc4)cn23)c1 | . | . | 0.0% | ? | 11.2µM* | .
SMILES | Nrf2 block | S2 tox | ATXN2 expr inh | TGFb SMAD3 inh | HepG2 tox | A549 tox
Fc1ccccc1OCC1CCCN(Cc2nc(CC3CC3)no2)C1 (stereo unspecified) | 1.0% | i | 59.3% | 1.0% | 6.0% | 1.4%
CSc1nc(-c2ccc(C)cc2)nc(C(Cl)Cl)n1 | -25.0% | i | ? | -2.6% | -4.8% | ?
CCc1nnc(N/N=C\c2ccc(OC(C)=O)c(OC)c2)n1N | ? | i | -15.4% | ? | -89.8% | -5.7%
COCC(=O)Nc1cc(C(=O)N2CCN(c3ccccc3)C(=O)C2)cc2nc(-c3ccccc3)n(C)c12 | . | i | . | . | . | .
CCCn1c(/C=N/Nc2nc3ccccc3[nH]2)nc2ccccc21 | 14.6µM* | . | ? | ? | -19.5% | ?
Cc1cc(C)nc(Nc2n[nH]c(-c3ccc(N)cc3)n2)n1 | ? | i | 0.4% | 0.8% | 4.4% | -0.7%
COC(=O)c1ccc(/C=C2/SC(=S)N(CCC(=O)NCCCN3CCOCC3)C2=O)cc1 | ? | ? | 18.3% | -2.1% | -2.2% | -28.6%
O=C(NN=Cc1cccc([N+](=O)[O-])c1)c1cccc2ccccc12 | -10.7% | i | 5.0% | ? | 3.0% | 0.1%
CC1Sc2n(c3ccccc3[n+]2C)N=C1c1ccccc1 (stereo unspecified) | 11.6µM* | i | -21.3% | -13.7% | -5.0% | -18.3%
Cc1cccc(Cn2nnc3c2C(=O)c2ccccc2C3=O)c1 | 20.6µM* | . | . | 3.16µM* | -57.5% | ?
CCc1ccc(NC(=O)CCn2c(-c3ccc(OC)cc3)cc(C(C)=O)c2C)cc1 | . | . | . | -21.7% | -16.1% | -20.7%
Oc1ccc(CNc2cccc(F)c2)c2cccnc12 | ? | . | . | . | . | -17.8%
CC(C)(C)c1cc[n+](C2=C([O-])c3ccccc3C(=O)/C2=N\S(=O)(=O)c2cccs2)cc1 | ? | ? | 10.6µM* | 2.82µM* | 4.47µM* | ?
COc1cccc(C(C(=O)NCC2CCCO2)N(C(=O)Cn2nnc3ccccc32)c2ccc(NC(C)=O)cc2)c1 (stereo unspecified) | -25.6% | i | 0.0% | -1.1% | 5.3% | -14.6%
CC(=O)ON=C1C=CC(=C(C#N)c2ccccc2)C=C1 | . | 14.1µM* | 14.1µM* | ? | -52.2% | .
Cc1cc(N/N=C/c2ccc(O)cc2O)nc(-n2nc(C)cc2C)n1 | ? | ? | ? | -25.5% | -42.5% | -4.0%
CCOc1cc(CNCCc2ccc(S(N)(=O)=O)cc2)cc(Cl)c1OCc1ccccc1 | -26.5% | . | 20µM* | ? | -110.0% | -27.0%
Cc1cccc(C)c1NC(=O)C(=O)NCC(c1cccnc1)N1CCc2ccccc21 (stereo unspecified) | 22.6% | . | . | -13.8% | -19.5% | -0.5%
